Assay outcomes: PubChem BioAssay, National Center for Advancing Translational Sciences (NCATS)
ELG1 DNA repair – inhibitors of ELG1-dependent DNA repair in HEK293T cells; HEK293T ELG1-luciferase reporter, luminescence, 16 h; DNA damage induced by 5-fluorouridine; Potency, µM (highest dose often 46.1 µM), actives largely listed as inhibitors; 330,000 tested, 2.3% active; AID 504467; note: nearly all actives have a fitted effect of over 55% in size
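DMSO vehicle served as the neutral condition. Each well held 2,000 cells given 5-fluorouridine plus compound; after 16 hr at 37 °C/5% CO2, ONE-Glo was added and luciferase measured 30 min later.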
Gal4-VP16 FLuc – inhibits Gal4-VP16 luciferase reporter, ROR gamma counter-screen; Drosophila S2 Gal4-VP16 UAS-luciferase, luminescence, 20 h; Potency, µM (titrated, usually from 53.6 µM), usual class: inhibitors; 310,000 tested, 3.5% active;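 note: Gal4-VP16 expression switched on by copper sulfate through the metallothionein promoter; nearly all actives have a fitted effect of over 50% in size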
RORg inh – ROR gamma (mouse) transcription inhibition. P51450. Drosophila S2 Gal4-RORgamma UAS-luciferase reporter, 20 h. Potency, µM (highest dose often 53.6 µM), most hits filed as inhibitors. 310,000 tested, 5.4% active; note: nearly all actives have a fitted effect of over 60% in size
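In this cell-based reporter format, copper sulfate (700 uM final) drives Gal4–ROR gamma fusion expression from a metallothionein promoter in Drosophila Schneider cells; compounds preincubated 1 hr, reporter read after 20 hr at ambient temperature.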
TSHR antagonist – blocks TSH signaling through the human TSH receptor; TSHR-expressing cells, TSH-stimulated cAMP HTRF, 2 h; hits give low values; activity change, negative = inhibition, % at 11.5 µM; 330,000 tested, 0.2% active; AID 504810;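 active = activity change below a set negative limit, meaning inhibition stronger than a set level, cut at about -70% in these data; inconclusive = activity change between two set negative limits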
Target sequence (P16473 whole entry, looked up): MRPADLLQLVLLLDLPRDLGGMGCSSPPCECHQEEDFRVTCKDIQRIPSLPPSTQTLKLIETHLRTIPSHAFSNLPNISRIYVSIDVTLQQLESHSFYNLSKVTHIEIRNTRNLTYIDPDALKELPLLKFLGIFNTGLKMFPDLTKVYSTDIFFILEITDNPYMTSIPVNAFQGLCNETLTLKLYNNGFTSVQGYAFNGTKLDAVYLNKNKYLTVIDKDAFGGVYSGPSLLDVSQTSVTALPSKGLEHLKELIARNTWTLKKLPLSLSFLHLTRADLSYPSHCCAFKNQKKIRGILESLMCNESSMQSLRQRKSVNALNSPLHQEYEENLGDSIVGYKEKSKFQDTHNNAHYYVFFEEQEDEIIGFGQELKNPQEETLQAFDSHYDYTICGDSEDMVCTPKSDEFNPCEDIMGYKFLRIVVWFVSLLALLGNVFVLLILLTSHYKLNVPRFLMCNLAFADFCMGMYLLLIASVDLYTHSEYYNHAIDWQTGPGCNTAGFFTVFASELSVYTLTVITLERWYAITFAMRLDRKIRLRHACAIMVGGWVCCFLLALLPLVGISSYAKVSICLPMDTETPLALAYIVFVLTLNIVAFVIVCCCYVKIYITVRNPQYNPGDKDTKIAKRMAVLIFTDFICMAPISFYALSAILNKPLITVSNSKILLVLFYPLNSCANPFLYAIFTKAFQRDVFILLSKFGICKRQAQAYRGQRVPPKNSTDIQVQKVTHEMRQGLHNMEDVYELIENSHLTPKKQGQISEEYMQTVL
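Inhibition of cAMP made by TSHR-expressing cells under TSH stimulation (4nM final, EC80; 2 h, 37 deg C) is quantified with a one-step lysis HTRF kit, anti-cAMP cryptate versus cAMP-d2.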
FBPA coupling cs – counter-screen for Giardia aldolase inhibitors: coupling enzyme system; 290,000 tested, 0.67% active; activity change, negative = inhibition, % at 58.2 µM, hits read low; coupling enzyme system counterscreen, AmpLite Red fluorescence; in the data active = activity change below about -30%
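Counterscreen of the coupled detection system alone, without aldolase: glyceraldehyde-3-phosphate coupling enzymes plus AmpLite Red readout. Compounds at 57.5 uM final, 10 min RT preincubation, 20 min RT reaction, fluorescence 525/598 nm.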
Of the large screens only hits and unclear results are named; the others gave an inactive call. Rows were chosen to be rich in hits. Some 8% of all compounds tested hit in one or more screens of this group. Unless noted, calls come from the whole dose curve; as a rule, active = well fitted curve in the direction sought with a large enough effect; inconclusive = small, poorly fitted or top-dose-only effect, or another doubt; inactive = no such curve, though single readings can be large; an effect the other way counts as inactive or inconclusive.

NC(=O)CC(NC(=O)c1ccccc1)c1ccc(N2CCN(c3ccccc3)CC2)c([N+](=O)[O-])c1 (stereo not drawn)	ELG1 DNA repair inconclusive, Gal4-VP16 FLuc inconclusive, RORg inh inconclusive
COC(=O)[C@@H]1[C@@H](C)N(CCc2cc(OC)c(OC)c(OC)c2)C(=O)N[C@H]1c1ccccc1	none (no result: ELG1 DNA repair, Gal4-VP16 FLuc, RORg inh, TSHR antagonist)
C=C(C)Cn1c(-c2ccncc2)n[nH]c1=S	RORg inh 13µM
CCOC(=O)N1CCC(NS(=O)(=O)c2ccc(C)c(Cl)c2)CC1	ELG1 DNA repair 16.4µM
CC(O)c1cccc(-c2ccc(CN3C[C@]4(CO)O[C@@H](CO)C[C@@H]4S3(=O)=O)cc2)c1 (stereo partly drawn)	none (no result: Gal4-VP16 FLuc, RORg inh, FBPA coupling cs)
O=C(N/N=C/C=C/c1ccc2c(c1)OCO2)c1ccc([N+](=O)[O-])cc1	Gal4-VP16 FLuc 10µM, RORg inh 2µM
COc1cc(OC)cc(C(=O)Nc2cccc(NC(=O)c3ccccc3)c2)c1	ELG1 DNA repair 16µM
CC1=C(C(=O)OC(C)C)C(c2cccc([N+](=O)[O-])c2)n2c(cc(=O)[nH]c2=S)N1 (stereo not drawn)	RORg inh 12.6µM
CCCCNC(=S)N/N=C/c1cccc(OCC)c1O	ELG1 DNA repair inconclusive, Gal4-VP16 FLuc 12.6µM, RORg inh 4.47µM
CCOC(=O)c1ccc(C#Cc2ccc3c(c2)C(C)(C)CCS3)nc1	none (no result: ELG1 DNA repair, TSHR antagonist, FBPA coupling cs)
CN(Cc1nc(-c2cccnc2)no1)S(=O)(=O)c1ccc(Br)cc1	ELG1 DNA repair inconclusive, Gal4-VP16 FLuc 11µM
O=C1C2Cc3c([nH]c4ccccc34)C(c3ccccc3)N2C(=O)C2Cc3c([nH]c4ccccc34)C(c3ccccc3)N12 (stereo not drawn)	none (no result: ELG1 DNA repair, TSHR antagonist)
Cc1nc2ccccc2n1CC(=O)N/N=C\C=C\c1ccccc1	ELG1 DNA repair inconclusive, Gal4-VP16 FLuc inconclusive, RORg inh inconclusive, TSHR antagonist -81
CC(=O)N1CCN(C(=S)NC(=O)c2c(-c3ccccc3Cl)noc2C)CC1	Gal4-VP16 FLuc 5.01µM, RORg inh 1.58µM
CCCNC(=O)CCC(=O)Nc1ncc(-c2ccc(C)cc2)n1C	Gal4-VP16 FLuc 5.6µM, RORg inh 3.5µM
CCOc1ccc(CCNC(=O)CN(C)S(=O)(=O)c2cccs2)cc1OCC	none (no result: Gal4-VP16 FLuc, RORg inh, FBPA coupling cs)
COc1cccc(NC(=S)NCc2ccc3c(c2)cc(C)n3C)c1	Gal4-VP16 FLuc inconclusive, RORg inh 4.47µM
CCOc1ccc(OCC)c(NS(=O)(=O)c2ccc3c(c2)n(C)c(=O)c(=O)n3C)c1	RORg inh 0.316µM (no result: Gal4-VP16 FLuc)
S=c1[nH]nc(CN2CCCCC2)n1Cc1ccccc1	Gal4-VP16 FLuc 18µM, RORg inh 3.2µM
COc1cccc(NC(=O)Nc2ccc(CC(=O)O)cc2)c1	Gal4-VP16 FLuc 20µM, RORg inh inconclusive
Cc1cccc(C(=O)N[C@H](C(=O)Nc2ccc(C)c(S(=O)(=O)N3CCOCC3)c2)C(C)C)c1	ELG1 DNA repair inconclusive (no result: Gal4-VP16 FLuc, RORg inh, FBPA coupling cs)
Cc1ccc(-c2n[nH]c3c2CCC3)cc1	ELG1 DNA repair inconclusive, Gal4-VP16 FLuc inconclusive
C#CCCOC(=O)N1C2=NC(C(=O)OC)=C(C(=O)OC)[C@@H]3N(CC#CC)c4ccccc4[C@]23C[C@H]1C(=O)OC	none (no result: ELG1 DNA repair, Gal4-VP16 FLuc, RORg inh, TSHR antagonist)
COc1ccc(C2Nc3ccccc3C(=O)N2Cc2ccccc2)cc1COc1ccc(Cl)cc1Cl (stereo not drawn)	none (no result: ELG1 DNA repair, Gal4-VP16 FLuc, RORg inh, FBPA coupling cs)
COc1ccc(/C=N/Nc2ncnc3scc(-c4ccccc4)c23)cc1OC	ELG1 DNA repair 18.4µM, Gal4-VP16 FLuc 0.891µM, RORg inh 3.55µM
CC(C)CN(CC(C)C)S(=O)(=O)N1CCC(C(=O)NC2CCCCCCC2)CC1	none
Cc1onc(-c2ccccc2Cl)c1C(=O)NC(=S)Nc1ccc(C(C)C)cc1	Gal4-VP16 FLuc inconclusive, RORg inh 1.78µM, TSHR antagonist inconclusive
CC(C)Oc1ccc(Cc2cnc(=S)[nH]c2N)cc1	RORg inh 11µM
COc1ccccc1/C=C\C=N\n1c(C2CCCCC2)n[nH]c1=S	ELG1 DNA repair inconclusive, Gal4-VP16 FLuc inconclusive, RORg inh 2.2µM
N#Cc1c(NC(=O)CSC2=NCCS2)sc2c1CCCC2	ELG1 DNA repair inconclusive, RORg inh inconclusive
COc1ccc(C(=O)NC(=S)NCc2ccco2)cc1OC	RORg inh 17.8µM
O=C(Nc1nc(N2C(=O)c3ccccc3C2=O)n(-c2ccccc2)n1)c1ccc(Cl)cc1	Gal4-VP16 FLuc inconclusive, RORg inh 14µM
OC[C@@H](O)C(O)[C@H](O)[C@H](O)CO (stereo partly drawn)	none (no result: ELG1 DNA repair, TSHR antagonist)
COc1ccc(CCNC(=O)CCCn2c(=O)c3cccn3c3cccnc32)c(OC)c1OC	ELG1 DNA repair 13µM (no result: FBPA coupling cs)
COc1cccc(-c2csc(N3CCC(C(N)=O)CC3)n2)c1	none (no result: ELG1 DNA repair, Gal4-VP16 FLuc, RORg inh, FBPA coupling cs)
Cc1cc(=O)oc2cc(NC(=O)[C@H](CCCCN)NC(=O)[C@H](CC3CCCCC3)NC(=O)OCC3c4ccccc4-c4ccccc43)ccc12	none (no result: ELG1 DNA repair, TSHR antagonist)
CN(C)CCNc1ncnc2c1sc1nc(-c3ccccc3)c3c(c12)CCCC3	ELG1 DNA repair inconclusive, Gal4-VP16 FLuc 2.8µM, RORg inh inconclusive
CCC(=O)N1CCN(c2nc(CC)nc3sc4c(c23)CCCC4)CC1	ELG1 DNA repair inconclusive
COC(=O)/C(=C/c1c[nH]c2ccccc12)[N+](=O)[O-]	ELG1 DNA repair inconclusive, Gal4-VP16 FLuc 20µM, RORg inh inconclusive
O=C(c1ccncc1)N(Cc1ccccc1)Cc1nc2ccccc2c(=O)[nH]1	RORg inh inconclusive
CCCN(C(=O)CSc1nnnn1-c1ccccc1OC)C1CCS(=O)(=O)C1 (stereo not drawn)	none
C=CCOc1ccc(CNc2nccs2)cc1OCC	none
COc1c2ccoc2nc2c(OC)c(O[C@@H]3O[C@H](C)[C@@H](O)[C@@H](O)[C@H]3O)ccc12	none (no result: ELG1 DNA repair, TSHR antagonist)
COCCn1c(C)cc(C(=O)COc2ccc(N(C)S(=O)(=O)c3ccc(C)cc3)cc2)c1C	ELG1 DNA repair inconclusive (no result: Gal4-VP16 FLuc, RORg inh, FBPA coupling cs)
Cc1sc(NC(=O)c2cccs2)nc1-c1ccccc1	ELG1 DNA repair inconclusive, RORg inh inconclusive
CCc1ccc(NC(=O)C(C)Sc2ccc(S(=O)(=O)N3CCN(C)CC3)cn2)cc1 (stereo not drawn)	none (no result: Gal4-VP16 FLuc, RORg inh, FBPA coupling cs)
COc1ccc(C(=O)NCCc2c[nH]c3ccc(OC)cc23)cc1	none
CCOc1ccccc1N1CCN(C(=O)c2ccc(Cl)c(S(=O)(=O)N3CCCCC3)c2)CC1	ELG1 DNA repair 23µM (no result: Gal4-VP16 FLuc, RORg inh, FBPA coupling cs)
COc1ccc(O)c(-c2cc(-c3ccccc3Cl)[nH]n2)c1	Gal4-VP16 FLuc inconclusive, RORg inh inconclusive
COCc1nnc(NC(=O)COc2ccc3c(c2)OCO3)s1	none
Cc1ccc(NC(=O)c2noc3c2CCC3)cc1C	ELG1 DNA repair inconclusive, Gal4-VP16 FLuc inconclusive, RORg inh inconclusive
COc1ccc(NC(=O)CN2C(=O)COc3ccc(S(=O)(=O)N4CCOCC4)cc32)cc1Cl	none
CCCCc1ccc(NC(=S)NCc2cccc(OC)c2)cc1	RORg inh 3.5µM
COc1ccc(C2NC(=O)C(C#N)=C(S)N2c2ccccc2)cc1OC (stereo not drawn)	Gal4-VP16 FLuc inconclusive, RORg inh inconclusive
CCCNC(=S)N(Cc1ccccc1)Cc1nc2ccccc2c(=O)[nH]1	ELG1 DNA repair inconclusive, Gal4-VP16 FLuc inconclusive, RORg inh 13µM
Clc1ccc(-c2c[n+]3c(n2-c2ccccc2)SCC3)cc1	ELG1 DNA repair 7.3µM
COc1cc(C(=O)N/N=C/c2sc(=O)n(-c3ccccc3)c2Cl)cc(OC)c1OC	Gal4-VP16 FLuc inconclusive
S=C(NCc1ccccn1)Nc1ccc(Cl)c(Cl)c1	Gal4-VP16 FLuc 5µM, RORg inh 2.5µM
Fc1ccccc1-c1n[nH]c(=S)n1C1CC1	Gal4-VP16 FLuc inconclusive, RORg inh 10µM
